Screening results as filed in PubChem.
Shown are actives, neighbours in structure and some others; about 0.41% of the full set was active somewhere.
TRPV1 ag: agonists of human vanilloid receptor 1 (TRPV1) | Q8NER1 | TRPV1-expressing cells, Fluo-8 calcium influx, agonist mode | activation, % at 8.33 µM | actives 0.19% (n = 320,000) | AID 540275; in the data active = activation above about 80%; inconclusive = between about 30% and that limit; also: 0% is about no effect
Target sequence (Q8NER1 whole entry, looked up): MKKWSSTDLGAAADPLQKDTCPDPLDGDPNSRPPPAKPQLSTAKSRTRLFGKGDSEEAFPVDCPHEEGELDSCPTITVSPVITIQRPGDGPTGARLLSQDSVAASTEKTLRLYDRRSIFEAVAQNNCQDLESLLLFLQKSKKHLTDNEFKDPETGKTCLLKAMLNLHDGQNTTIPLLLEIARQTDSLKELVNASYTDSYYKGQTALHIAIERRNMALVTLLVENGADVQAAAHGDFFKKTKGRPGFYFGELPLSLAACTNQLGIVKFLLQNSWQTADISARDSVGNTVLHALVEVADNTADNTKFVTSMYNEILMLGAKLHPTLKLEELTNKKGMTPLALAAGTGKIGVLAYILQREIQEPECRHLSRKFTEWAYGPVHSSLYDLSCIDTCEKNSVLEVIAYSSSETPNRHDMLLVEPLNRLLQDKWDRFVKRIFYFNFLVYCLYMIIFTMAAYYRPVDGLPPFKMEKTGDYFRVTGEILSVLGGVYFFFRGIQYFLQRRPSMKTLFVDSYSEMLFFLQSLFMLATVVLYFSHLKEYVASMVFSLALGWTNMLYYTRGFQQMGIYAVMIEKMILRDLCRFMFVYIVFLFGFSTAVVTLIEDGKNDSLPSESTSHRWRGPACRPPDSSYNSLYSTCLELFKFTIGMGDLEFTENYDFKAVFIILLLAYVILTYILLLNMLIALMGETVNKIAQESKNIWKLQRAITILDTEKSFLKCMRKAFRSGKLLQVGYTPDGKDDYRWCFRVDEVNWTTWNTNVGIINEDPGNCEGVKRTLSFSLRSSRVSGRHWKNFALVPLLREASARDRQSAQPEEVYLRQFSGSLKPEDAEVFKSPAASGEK
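Cells expressing TRPV1 were dye-loaded with Fluo-8 and read kinetically: 10 s baseline, 3 min after compound (agonist portion), then 2 min after EC20 capsaicin (allosteric enhancer portion). Calcium-bound dye fluorescence at 480/520 nm.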
LDHA inh: blocks human lactate dehydrogenase A; P00338; purified LDHA, NADH/diaphorase-resazurin fluorescence; stronger effect = lower value; activity change, % (values are at about 110 or 230 µM); actives 0.15% (n = 480,000); AID 1347041; in the data active = activity change below about -30%; inconclusive = mostly about -25% to -30%;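 also: plate controls were DMSO wells for no effect and wells without enzyme for full effect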
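Resorufin fluorescence (ex540/em590), read at 0 and 20 min after diaphorase/resazurin addition, reports the NADH left after a 5 min room-temperature reaction of 2 nM human LDH5 with 0.06 mM NADH and 0.2 mM pyruvate.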
TRPML1 agonist: human mucolipin-1 channel agonism. TRPML1-expressing cells, Ca2+ dye fluorescence, FDSS. activation, % (test concentration not listed). actives 0.12% (n = 410,000). AID 624414; in the data active = activation above about 50%; inconclusive = mostly about 30% to 49%; also: 0% is about no effect
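Tet-induced TRPML1-DL cells, 1,500 per well, cultured overnight, were loaded with a no-wash Ca2+ dye for 45–90 min. Calcium fluorescence was recorded on the FDSS for 110 s after compound addition, before the EC80 agonist (4 uM 54-4) was added.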
TRPV1 potentiator: human TRPV1 potentiation | Q8NER1 | TRPV1-expressing cells, Fluo-8 calcium influx, capsaicin EC20 potentiation | potentiation, % at 8.33 µM | actives 0.02% (n = 320,000) | AID 540277; in the data active = potentiation above about 80%; inconclusive = between about 30% and that limit; also: 0% is about no effect
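TRPV1-expressing cells were cultured overnight at 35.5C and loaded with Fluo-8 calcium dye for 40 to 90 min at room temperature. After a 10 s baseline, compound was added and calcium influx was read kinetically for 3 min (ex 480/em 520 nm).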
TRPML1 inh: blocks the human TRPML1 channel | AID 624415 | actives 0.02% (n = 390,000) | TRPML1-inducible cells, Ca2+ dye fluorescence, FDSS; stronger effect = lower value; inhibition of EC80 agonist-evoked calcium signal | activity change, negative = inhibition, % (concentration not given with the values) | Q9GZU1; in the data active = activity change below about -50%; inconclusive = between about -30% and that limit;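 also: stimulus is agonist 54-4 at its EC80 concentration; % is scaled to controls: 0 for no effect and ±100 for the full control effect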
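Tet-induced TRPML1-DL cells loaded with Ca8 no-wash calcium dye were read kinetically on FDSS. Compound addition was followed by EC80 agonist 54-4 (4 uM final); inhibition was read over 110 s.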
Starred values were filed as active, the others as inactive; ? = inconclusive; nt = no result given.

SMILES	TRPV1 ag	LDHA inh	TRPML1 agonist	TRPV1 potentiator	TRPML1 inh
COc1ccc(NC(C)=O)cc1NC(C)C(=O)N(C)Cc1cccc(F)c1 (stereo not drawn)	nt	0.1	nt	nt	nt
CS(=O)(=O)N1CCC(NS(=O)(=O)c2cccc(Cl)c2)CC1	nt	7.2	nt	nt	nt
Cc1cc(C)n(-c2nc3ccccc3nc2N2CCN(S(=O)(=O)c3ccc(C)c(C)c3)CC2)n1	nt	-30.2*	nt	nt	nt
O=C(CN1CCN(C(=O)CCc2ncc(-c3c(F)cccc3F)o2)CC1)Nc1cccc(F)c1	nt	2.3	nt	nt	nt
CN(C)c1ccc(/C=C/C(=O)c2cccc(Br)c2)cc1	87.1*	-1.0	-0.5	2.4	-2.3
Cc1ccccc1C1N=C(Nc2nc3ccccc3o2)NC2=C1C(=O)CC(C)(C)C2 (stereo not drawn)	nt	-1.8	nt	nt	nt
COc1ccc(OC)c(CN2CCN(Cc3ccc(OC)c(OC)c3OC)CC2)c1	nt	-20.7	-0.4	nt	-7.6
Cc1c(N=c2scc(-c3ccccc3)n2CCO)c(=O)n(-c2ccccc2)n1C	1.5	-6.5	0.9	-1.1	7.6
O=C(O)c1ccnc(N2CCOCC2)c1	nt	1.2	nt	nt	nt
O=C(Nc1cccnc1)c1ccc(F)cc1	17.6	-10.0	-0.5	-15.6	-1.8
O=C(NCC(c1cccs1)N1CCCCCC1)c1cc(=O)c2ccc(Br)cc2o1 (stereo not drawn)	nt	-30.6*	nt	nt	nt
COc1ccc(S(=O)(=O)N=Nc2c(O)[nH]c3ccccc23)cc1	-7.7	-4.3	-0.3	7.2	-3.8
N#Cc1ccc(/C=C/C(=O)N(Cc2ccc(C(F)(F)F)cc2)C2CC2)cc1	nt	10.7	nt	nt	nt
Cc1cc(C(=O)NCCC2=CCCCC2)ccc1[N+](=O)[O-]	83.3*	-5.8	0.2	-22.3	9.6
O=C(Nc1oc2ccccc2c(=O)c1-c1ccc2c(c1)OCO2)c1ccc(F)cc1	nt	2.5	nt	nt	nt
Cc1ccc(S(=O)(=O)N2CCN(c3nc4ccccc4nc3-n3nc(C)cc3C)CC2)cc1	11.3	2.7	2.8	-3.4	-5.1
COc1ccc(C(=O)C[n+]2cc(Br)cc3ccccc32)cc1	nt	1.1	2.2	nt	nt
O=C(NNCc1ccccc1)c1ccccc1	nt	-4.3	-0.2	nt	-3.7
CC(C)(C)C(=O)NC(=S)NNC(=O)c1ccc(Cl)cc1Cl	?	-7.9	65.9*	-11.6	19.3
O/N=C(\c1ccc(O)cc1O)c1ccccc1F	nt	-31.3*	nt	nt	nt
CCOC(=O)c1cnc2c(C)cccc2c1Nc1ccccc1OCC	nt	-34.7*	nt	nt	nt
CCOC(=O)c1c(C)[nH]c(C(=O)Nc2cccc(S(=O)(=O)N(C)C)c2)c1C	nt	1.4	nt	nt	nt
COc1cccc(CN2CCC(C(=O)N3CCN(c4ccccc4F)CC3)CC2)c1	1.9	-8.0	0.8	-4.5	21.3
CCCN1C(=O)/C(=C/c2ccc(N3CCCC3)c(C)c2)NC1=S	nt	1.9	67.1*	nt	-4.0
CN(C)CCNC(C(=O)Nc1cccc(C(F)(F)F)c1)c1ccccc1 (stereo not drawn)	1.1	-37.3*	-0.1	6.2	5.8
SMILES	TRPV1 ag	LDHA inh	TRPML1 agonist	TRPV1 potentiator	TRPML1 inh
O=C(CN1C(=O)S/C(=C\c2cccn2-c2ccc(C(=O)O)cc2)C1=O)Nc1ccccc1F	nt	-4.7	nt	nt	nt
CCCCC1CCC(C(=O)C2CCC(c3ccccc3)C2)CC1 (stereo not drawn)	nt	2.8	nt	nt	nt
CN1CCCN(Cc2ccccc2C(F)(F)F)CC1	3.1	-33.9*	1.1	2.2	16.3
O=C(N/N=C/c1cccnc1)c1ccc2c(c1)OCO2	90.3*	1.4	0.3	-36.1	15.1
CC(CCc1ccccc1)NC(=O)c1ccc2c(c1)N(Cc1ccccc1)C(=O)CS2=O (stereo not drawn)	nt	-3.0	nt	nt	nt
O=C(Nc1ccc(F)cc1)c1ccc2ncsc2c1	93.1*	-4.8	-0.3	-19.0	6.0
O=C(C1=C(O)C(=O)N(CCc2ccccc2)C1c1ccncc1)c1cc2ccccc2o1 (stereo not drawn)	2.9	-2.7	0.7	5.2	-17.9
O=C(Nc1ccc(Cl)cc1)Nc1cccnc1	?	-34.2*	0.5	-4.2	19.2
O=C(Nc1ccc2c(c1)OCCO2)c1cc2ccccc2o1	80.6*	-4.9	-0.7	-17.0	32.8
Cc1cccc(Nc2nc(C(=O)N3CCC(C)CC3)cs2)c1	nt	-9.0	nt	nt	nt
COC(=O)C1=C(C)NC(=O)CC1C(=O)Nc1ccc(Cl)cc1 (stereo not drawn)	nt	-65.0*	nt	nt	nt
Cc1cccc(OCc2nc(C)c(C(=O)Nc3cc(C)ccc3C)s2)c1	nt	-35.3*	nt	nt	nt
CCCCCC(=O)Nc1cc(N(C)C)nc2ccccc12	4.0	-4.4	1.7	23.8	7.7
O=C1CCCN1CCCNCC(=O)N1c2ccccc2Sc2ccccc21	2.7	-41.1*	-0.5	-8.0	-2.9
Cc1cccc(-n2cc(-c3ccccc3)c3c(N4CCOCC4)ncnc32)c1	23.6	-8.6	1.7	-8.4	-14.3
CCCOc1ccc(-c2nc(C#N)c(NCCN(C)C)o2)cc1	nt	-31.6*	nt	nt	nt
COc1ccc(N2CCN(C(C)C(=O)N3CCCC3)CC2)cc1 (stereo not drawn)	0.4	-38.0*	-0.1	3.6	-11.2
Cc1ccc(S(=O)(=O)NCCC(=O)Nc2nccs2)cc1C	nt	-4.2	nt	nt	nt
O=C(Nc1ccc(C(F)(F)F)cc1)c1ccc2ncsc2c1	89.9*	-8.1	-0.1	9.2	18.6
O=C(Nc1ccc(Cc2ccc(NC(=O)Nc3cccnc3)cc2)cc1)Nc1cccnc1	nt	-4.4	0.0	nt	-1.6
CC1=NN(c2nc(C)cc(C)n2)C(=O)C1Cc1ccc(Cl)cc1 (stereo not drawn)	nt	-36.0*	nt	nt	nt
Cc1cc(C)nc(NC(c2ccsc2)c2cc(C)sc2NC(=O)c2ccco2)n1 (stereo not drawn)	nt	7.9	nt	nt	nt
CCc1nc2ccccc2c(=O)n1NC(=O)c1c(O)c2ccccc2n(CC)c1=O	1.5	-39.7*	1.5	2.5	6.6
COc1ccc(NC(=O)CN2CCN(Cc3ccc4c(c3)OCO4)CC2)cc1OC	-6.9	-36.6*	0.2	3.2	-3.2
Cc1cccc(-n2ncc(C(=O)N3CCN(Cc4ccccc4)CC3)c2C2CCN(C(=O)OC(C)(C)C)CC2)c1	nt	5.0	51.0*	nt	-14.6
SMILES	TRPV1 ag	LDHA inh	TRPML1 agonist	TRPV1 potentiator	TRPML1 inh
COc1ccc(-n2nc(C(=O)NCC(=O)NCCCN3CCCCCC3)c3ccccc3c2=O)cc1Cl	-2.1	0.6	0.0	81.0*	-9.7
O=C(Nc1ccc(Cc2nc3ccccc3s2)cc1)C1CCCC1	nt	-9.6	nt	nt	nt
COc1cccc(/C=N/NC(=S)Nc2cccc(C(=O)O)c2)c1O	-0.2	-47.2*	4.4	-20.9	0.6
COC(=O)CC(N)c1cccc(C)c1C (stereo not drawn)	nt	26.0	nt	nt	nt
Cc1cc(Cl)cc(C)c1OCC(=O)NCc1cccc(NC(=O)C2CC2)c1	nt	-4.4	nt	nt	nt
N#Cc1c(-c2ccc(Cl)cc2)cc(-c2ccccc2)nc1SCC(=O)O	1.5	-9.0	nt	4.7	nt
O=C(NCCC12CC3CC(CC(C3)C1)C2)c1ccccc1Cl	nt	7.9	nt	nt	nt
